# Only some compounds are listed: those with a hit (about 12% of all), similar ones and a draw of the others.
# Sfp inh = blocks B. subtilis Sfp PPTase activity. Q9F4F7. actives 3.5% (n = 310,000). Potency, µM, inactives show largest response in the series, negative = inhibition, hits mostly inhibitors. Biochemical Sfp PPTase activity, qHTS;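 also: the enzyme is Sfp with the accession as filed and its product quenches rhodamine fluorescence; 0% = enzyme reaction without inhibitor and -100% = no enzyme wells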
#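 With Hepes-Na pH 7.6 buffer containing 10 mM MgCl2, Sfp (15 nM) modified BHQ-2-YbbR (12.5 uM) using rhodamine-CoA (5 uM). Two reads 30 minutes apart at 525/598 nm yielded each well's rate.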
# BAZ2B block = BAZ2B (human) inhibition | actives 4.4% (n = 360,000) | AlphaScreen BAZ2B-H3K14Ac peptide displacement | Q9UIF8 | Potency, µM (highest dose often 114 µM), for the others: at the highest dose activity change, negative = inhibition, most hits filed as inhibitors; also: % is scaled to controls: 0 for no effect and ±100 for the full control effect; nearly all actives have a fitted effect of over 60% in size
#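 Protein-peptide AlphaScreen: BAZ2B 50 nM, b-H3K14Ac 50 nM, 1x PBS pH 7.4 + 0.01% Tween-20. Preincubation 30 min RT; cpd 30 min RT (top 110 uM); beads 20 min RT, light-protected.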
# HP1b chromo inh = inhibitors of HP1-beta chromodomain binding to methylated histone tails | AID 540317 | actives 0.56% (n = 390,000) | P83916 | Potency, µM (top dose mostly 114 µM), for the others: top-dose activity change, negative = inhibition, most hits filed as inhibitors | AlphaScreen HP1-beta / biotin-H3K9me3 peptide binding; also: nearly all actives have a fitted effect of over 70% in size
#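 Compound inhibition of the preformed complex between 50 nM HP1-beta and 50 nM biotinylated H3K9me3 peptide was read by AlphaScreen. Buffer was PBS pH 7.4 with 0.01% Tween-20. Incubations ran 30 min at room temperature, with 10 ug/mL donor/acceptor beads.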
# PLK1 PBD block = PLK1 (human) polo-box domain binding inhibition | P53350 | Plk1 PBD binding of FITC phosphopeptide, fluorescence polarization | Potency, µM, inactives show max response, negative = inhibition, usual class: inhibitors | actives 2.8% (n = 360,000) | AID 720504; also: series mostly up to about 57 µM; % is scaled to controls: 0 for no effect and ±100 for the full control effect; nearly all actives have a fitted effect of over 65% in size
# Target sequence (P53350 whole entry, looked up, the tested form may be a part): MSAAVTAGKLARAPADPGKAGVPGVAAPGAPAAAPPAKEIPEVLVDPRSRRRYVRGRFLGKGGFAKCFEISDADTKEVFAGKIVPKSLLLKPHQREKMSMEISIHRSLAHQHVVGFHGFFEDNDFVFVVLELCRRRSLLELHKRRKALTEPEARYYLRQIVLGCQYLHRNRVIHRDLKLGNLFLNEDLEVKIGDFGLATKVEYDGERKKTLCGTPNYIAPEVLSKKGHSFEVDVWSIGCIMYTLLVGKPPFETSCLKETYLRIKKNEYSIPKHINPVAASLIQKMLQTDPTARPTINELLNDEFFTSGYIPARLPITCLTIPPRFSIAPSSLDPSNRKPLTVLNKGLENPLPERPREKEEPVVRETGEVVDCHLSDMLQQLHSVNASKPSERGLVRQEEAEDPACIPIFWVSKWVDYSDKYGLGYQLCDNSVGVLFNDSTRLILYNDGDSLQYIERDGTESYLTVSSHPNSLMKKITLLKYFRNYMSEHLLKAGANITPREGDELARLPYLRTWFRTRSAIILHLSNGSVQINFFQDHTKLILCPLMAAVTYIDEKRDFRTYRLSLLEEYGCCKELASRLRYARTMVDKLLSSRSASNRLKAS
# JMJD2A Tudor inh = JMJD2A Tudor domain (human) inhibition; AlphaScreen JMJD2A-Tudor / H3K4me3 peptide binding; actives 4.4% (n = 390,000); Potency, µM (top dose mostly 114 µM), for the others: at the top dose activity change, negative = inhibition, most hits filed as inhibitors; AID 504339; also: % is scaled to controls: 0 for no effect and ±100 for the full control effect; nearly all actives have a fitted effect of over 50% in size
# G9a inh = inhibitors of human histone lysine methyltransferase G9a | Q96KQ7 | G9a H3K9 monomethylation, AlphaScreen, 2 h | Potency, µM (titrated, usually from 102 µM), for inactives: at the highest dose activity, negative = inhibition, most hits filed as inhibitors | actives 8.8% (n = 350,000) | AID 504332; also: % is scaled to controls: 0 for no effect and ±100 for the full control effect; nearly all actives have a fitted effect of over 75% in size
#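 Readings reflect AlphaScreen signal from monomethyl-H3K9 antibody detection. HMT at 20 nM; substrate b-H3K9 500 nM; cofactor SAM 20 uM; 2 h RT reaction; compounds tested as titrations in qHTS with 15 min preincubation.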
# Starred values were filed as active, the others as inactive; ? = inconclusive; . = no result shown; [ ] = another dose, or the depositor's remark. Calls follow the shape of the dose curve; as a rule, active = well fitted curve in the direction sought with a large enough effect; inconclusive = small, poorly fitted or top-dose-only effect, or another doubt; inactive = no such curve, though single readings can be large; an effect the other way counts as inactive or inconclusive. Potency is read from the fitted curve at half-maximal effect.
SMILES,Sfp inh,BAZ2B block,HP1b chromo inh,PLK1 PBD block,JMJD2A Tudor inh,G9a inh
Cc1cccc(CSCc2ccc(C(=O)NCCc3ccccc3)o2)c1,.,34%,45%,.,7%,14%[59 µM]
Cc1cc(NC(=O)/C=C/c2ccco2)ccc1NC(=O)c1ccccc1,13µM*,-28%,28%,-6%,-10%,?
CCn1c(-c2cccc(Cl)c2)n[nH]c1=S,1%,7%,-4%,-10%,7.1µM*,6.3µM*
c1ccc(CN2CCC(N3CCC(N4CCCCCC4)CC3)CC2)cc1,?,?,-11%,-2%,1.4µM*,45µM*
O=C1c2cccnc2C(Nc2ccccc2Br)N1Cc1ccco1 (stereo not drawn),56µM*,-13%,9%,-18%,-20%,50µM*
Cc1cc(C)cc(NC(=O)CSc2nc(=O)n3cc(C)ccc3n2)c1,.,10%,14%,-10%,-18%,8%
CC(C)n1c(=S)[nH]c2c1c(=O)[nH]c(=O)n2C,10µM*,?,10µM*,-16%,2µM*,?
Cc1ccc(Nc2nnc(SCC(=O)Nc3cccc(S(=O)(=O)NC4=NCCCCC4)c3)s2)c(C)c1,-17%,-25%,5%,-6%,-26%,40µM*
Cc1cc(C)n(CCc2nc(-c3ccco3)cs2)n1,8.9µM*,50µM*,?,16µM*,50µM*,3.5µM*
COc1ccc(NC(=O)Cn2c(=O)oc3cc(S(=O)(=O)N4CCCCCC4)ccc32)cc1OC,.,-13%,56%,.,-7%,2%[59 µM]
CCCC1(C(=O)OCC)NC(c2ccc(N(C)C)cc2)C2C(=O)N(c3ccc(OCC)cc3)C(=O)C21 (stereo not drawn),14%,?,-26%,-20%,?,50µM*
Brc1ccc(OCc2ccccc2)c(CNCc2ccncc2)c1,79µM*,79µM*,14%,-3%,?,-37%[0.0925 µM]
Cc1c(N=NC2=C(O)CCCC2=O)c(=O)n(-c2ccccc2)n1C,14µM*,22µM*,?,2%,14µM*,8.9µM*
O=C(CSc1nc(-c2cccs2)nc2cc(=O)[nH]n12)Nc1ccc(F)cc1,.,-4%,21%,.,-17%,26%[59 µM]
COc1ccccc1Cc1c(C2CCCCC2)nc2ccc(Br)cn12,.,.,.,-9%,.,.
CC1CCCN(S(=O)(=O)c2ccc(S(=O)(=O)NC(C)c3cccs3)cc2)C1 (stereo not drawn),28%,0%,-4%,?,-19%,40µM*
O=c1c(-c2ccc(O)cc2)coc2cc(O)cc(O)c12,16%,-8%,27%,-9%,-15%,18%[12.7 µM]
CC1(C)Oc2ccc3ccc(=O)oc3c2/C(=C/Nc2ccc(O)cc2)C1=O,20%,-1%,?,?,-13%[11.4 µM],-39%
Cc1nn(-c2ccccc2)c(Cl)c1C1C(C#N)=C(N)Oc2n[nH]c(C)c21 (stereo not drawn),11%,-6%,-1%,24µM*,-22%[11.4 µM],?
CCC(C)(C)n1nnnc1C(c1cc2cc3c(cc2[nH]c1=O)OCO3)N1CCCCC1 (stereo not drawn),13%,-19%,11%,-9%,-8%,9%[12.7 µM]
O=C(COC(=O)/C=C/c1cccc(C(F)(F)F)c1)NC1CCCCCC1,.,3%,27%,-1%,-13%,15%[59 µM]
O=C(NCCc1ccccc1)c1ccc2c(c1)OCCCO2,-14%,-38%,7%,-20%,-13%,32µM*
CN(Cc1ccccc1)c1ccc(N2C(=O)CCC2=O)cc1[N+](=O)[O-],6%,?,5%,-6%,?,-40%
COc1ccc(N(Cc2cc3ccccc3[nH]c2=O)S(=O)(=O)c2ccc(OC)cc2)cc1,-9%,-9%,14%,-14%,-31%,.
CCCNC(=O)c1ccc(N2CCC3(CC2)CC(c2cccc(Br)c2)=NO3)c(NC(=O)c2ccc(Cl)c([N+](=O)[O-])c2)c1,.,-6%,10%,5%,-13%,10%[2.33 µM]
SMILES,Sfp inh,BAZ2B block,HP1b chromo inh,PLK1 PBD block,JMJD2A Tudor inh,G9a inh
CSc1nnc(C)c(/C=C/Nc2ccc(F)cc2F)n1,-10%,?,21%,-6%,-35%,?
Cc1cc2c(cc1NS(=O)(=O)c1ccc(F)cc1)n(C)c(=O)c(=O)n2C,.,0%,35%,.,-8%,-3%[59 µM]
Cn1c(=O)[nH]c2nnc(-c3ccc(Cl)c(Cl)c3)nc2c1=O,?,89µM*,3%,-13%,?,?
O=C1Nc2ccc(Br)cc2/C1=N\N=C\C1=C(N2CCOCC2)C(=C/c2ccccc2)/CC1,.,.,5µM*,-9%,3.2µM*,.
CN1CCN(CC(O)COc2ccc(Cl)cc2)CC1 (stereo not drawn),19%,-7%,5%,-4%,-13%,56µM*
CCC[C@H](CN[C@@H](CNC)[C@H](C)CC)NCCc1cc(C(F)(F)F)cc(C(F)(F)F)c1,20%,-9%,39%,4%,-23%,-5%
S=c1[nH]nc(-c2cccc(Br)c2)o1,11%,-8%,10%,-20%,?,1.8µM*
CCOc1ccccc1NC(=O)CSc1nnc(-c2ccccn2)n1Cc1ccco1,-22%,?,15%,-4%,?,-51%
CN(C(=O)CSc1nnc(-c2ccccc2F)n1N)C1CCCCC1,.,-5%,29%,2%,-4%,-6%[12.7 µM]
COc1ccc(CNc2ncncc2-c2cccc(C#N)c2)c(OC)c1,-12%,.,.,.,.,8%[0.501 µM]
Brc1cccc(OCCN2CCc3ccccc3C2)c1,-2%,-3%,82%,-2%,14%,.
Oc1cc(O)c2c(c1)O[C@H](c1ccc(O)c(O)c1)[C@H](O)C2,-2%,?,18%,-6%,-17%,10µM*
CCOC(=O)c1cc(-c2ccc(N3CCOCC3)cc2)nn1-c1ccccc1,-10%,?,-17%,-9%,-34%,-8%
COc1ccc(OC)c(NC(=O)c2cccc(Cn3cc(Br)c([N+](=O)[O-])n3)c2)c1,-12%,-11%,-7%,-3%,-27%,2.5µM*
COc1ccc(C(=O)NCCSc2ccccc2)cc1OC,16%,-15%,-14%,3.4µM*,11µM*,-6%
CCc1sc(C(=O)NCc2ccco2)cc1C,19%,-27%,-4%,-10%,-24%,-10%
O=C1OC(Nc2nccs2)c2ccccc21 (stereo not drawn),13%,-9%,11%,24µM*,?,-4%
Cc1ccc(NC(=O)CN2C(=O)N/C(=C/c3cc(C)n(-c4cccc(C(=O)O)c4)c3C)C2=O)cc1,?,22µM*,?,?,?,13µM*

# High-throughput results as filed in PubChem.
